Biological target: Alpha-bungarotoxin (Bungarus multicinctus) (UniProt P60615)
Test: alpha-bungarotoxin binders on microarray, profiling panel, artefact control for SMM control protein annotation, biochemical, small-molecule microarray, Alexa647 label, 635/667 nm fluorescence (AID 1117)
Settings: alpha-BTX-A647 binding fluorescence, higher = more signal

Alpha-bungarotoxin (Bungarus multicinctus), sequence (P60615 whole entry, looked up): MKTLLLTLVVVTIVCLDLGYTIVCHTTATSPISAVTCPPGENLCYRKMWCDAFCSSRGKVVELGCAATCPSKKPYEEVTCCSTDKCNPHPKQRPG

Row | Compound | composite z-score
1 | O=C(NN=C1C[C@@H](O)[C@@H](O)[C@@H]2[C@@H]3C(=O)N(c4cccc(Oc5ccccc5)c4)C(=O)[C@@H]3CC[C@H]12)OCc1ccccc1 | 1.05
2 | C=CCOC(=O)[C@H]1[C@@H]2C(=O)O[C@@H](c3ccccc3)[C@@H](c3ccccc3)N2[C@@H](c2ccc(OCCOC(=O)[C@H]3C[C@H]4C(=O)N[C@@H](Cc5ccccc5)C(=O)N4[C@H]3c3ccc(O)cc3)cc2)[C@]12C(=O)Nc1ccccc12 | 1.46
3 | COCCCNC(=O)[C@@]1(Sc2ccc(C)cc2)CC(=O)N(Cc2ccccc2)[C@@H]1c1ccc(CO)cc1I | 1.23
4 | CCCCCN1CC=CC23O[C@@H]4C=CCOC(=O)[C@@H]4[C@H]2C(=O)N(C(CO)C(C)C)[C@@H]3C1=O (stereo not given in full) | -0.257
5 | CO[C@@H]1COC(=O)CC=C[C@@H](C)[C@@H]2C=C[C@@H](O)[C@@H](COC(=O)CC=C[C@H]1C)O2 | -0.114
6 | CO[C@@H]1COC(=O)[C@H](C)NC(=O)[C@@H](C)COC(=O)CCC[C@H]1C | -0.0916
7 | COC(=O)[C@@]1(Cc2ccc(OC)cc2)[C@H]2c3cc(C(=O)N4CCCC4)n(Cc4cc(F)c(F)c(F)c4)c3C[C@H]2CN1C(=O)c1ccccc1 | 2.06
8 | CC(C)=NOCc1cccc(-c2cc(-c3ccccc3)no2)c1 | 0.553
9 | CC(C)=NOCc1ccc(-c2cc(-c3ccccc3)no2)cc1 | -0.0299
10 | Cn1cccc1C(O)C1C=CC2C(=O)NC(=O)C2N1Nc1ccccn1 (stereo not given) | -0.086
